The target of experiment [1] is human MET Proto-Oncogene, Receptor Tyrosine Kinase (MET), MET (gene 4233) (UniProt P08581). Kind of experiment: NVS_ENZ_hMet: NovaScreen (NVS) Enzymatic Assay for human MET Proto-Oncogene, Receptor Tyrosine Kinase (MET) (AID 2283180). Put shortly: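 Cell-free MET kinase assay using recombinant protein and fluorescent substrate, with mobility-shift separation; read 1 h after dosing. Primary duplicate at 25 uM; actives in singleton concentration-response to 50 uM maximum. Signal loss versus DMSO.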

Experiment [2] concerns the target human p21 Activated Kinase 4 (PAK4), PAK4 (gene 10298) (UniProt O96013). The experiment in a line: NVS_ENZ_hPAK4: NovaScreen (NVS) Enzymatic Assay for human p21 Activated Kinase 4 (PAK4) (AID 2283189). Put shortly:
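Cell-free recombinant human PAK4 activity assay; fluorescent substrate and product separated by electrophoretic mobility shift, read 1 h after dosing. Initially tested in duplicate at 25 uM, relative to DMSO baseline.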

Experiment [3] has as its target PPP2CA (gene 5515) (UniProt P67775). The experiment in a line: NVS_ENZ_hPPP2CA: NovaScreen (NVS) Enzymatic Assay for human Protein Phosphatase 2 Aatalytic subunit Alpha (PPP2CA) (AID 2283199). Put shortly: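 Recombinant human PPP2CA with fluorescent substrate; product separated from substrate by electrophoretic mobility shift, read 1.33 h after dosing. Duplicate single-point at 25 uM, then singleton concentration-response up to 50 uM; loss of signal versus DMSO.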

Experiment [4] deals with Serine/threonine-protein phosphatase PP1-alpha catalytic subunit (Homo sapiens) (UniProt P62136). Kind of experiment: NVS_ENZ_hPPP1CA: NovaScreen (NVS) Enzymatic Assay for human Protein Phosphatase 1 Aatalytic subunit Alpha (PPP1CA) (AID 2283200). Put shortly:
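Recombinant enzyme activity read by fluorescence with electrophoretic mobility shift separating substrate from product, 1.33 h after dosing; loss of signal vs DMSO baseline. Primary screen in duplicate at 25 uM; actives retested in concentration-response up to 50 uM.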

For experiment [5], the target named is Tyrosine-protein phosphatase non-receptor type 11 (Homo sapiens) (UniProt Q06124). The experiment in a line: NVS_ENZ_hPTPN11: NovaScreen (NVS) Enzymatic Assay for human Protein Tyrosine Phosphatase Non-receptor Type 11 (PTPN11) (AID 2283202). Put shortly: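 Recombinant human PTPN11 activity on a fluorescent substrate, with substrate/product separated by electrophoretic mobility shift; read 0.5 h after dosing, loss of signal vs DMSO. Duplicate 25 uM screen, then concentration-response up to 50 uM.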

For experiment [6], the target named is human Phosphatase and Tensin Homolog (PTEN), PTEN (gene 5728) (UniProt P60484). Kind of experiment: NVS_ENZ_hPTEN: NovaScreen (NVS) Enzymatic Assay for human Phosphatase and Tensin Homolog (PTEN) (AID 2283203). A digest of the protocol:
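Cell-free recombinant human PTEN with fluorescent substrate; product separated by electrophoretic mobility shift and read by fluorescence 1 h after dosing. Primary screen in duplicate at 25 uM, actives followed in concentration series versus DMSO.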

In experiment [7] the target is human Phosphodiesterase 10 (PDE10), PDE10A (gene 10846) (UniProt Q9Y233). Kind of experiment: NVS_ENZ_hPDE10: NovaScreen (NVS) Enzymatic Assay for human Phosphodiesterase 10 (PDE10) (AID 2283195). A digest of the protocol: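 Fluorescence/mobility-shift readout of PDE10A enzyme activity, taken 1 h post-dosing. Primary screen in duplicate at 25 uM; actives (e.g. ≥30% inhibition) retested as singleton concentration-response, top concentration 50 uM.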

Experiment [8] concerns the target human Phosphoinositide 3-kinase alpha (PI3Ka), PIK3CA (gene 5290) (UniProt P42336). The experiment in a line: NVS_ENZ_hPI3Ka: NovaScreen (NVS) Enzymatic Assay for human Phosphoinositide 3-kinase alpha (PI3Ka) (AID 2283196). Put shortly:
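Chemicals were first screened at 25 uM in duplicate, then hits were run as concentration series up to 50 uM. Enzyme activity was measured by fluorescence after mobility-shift separation, with loss of signal relative to DMSO taken as activity.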

Experiment [9] has as its target human Matrix Metalloproteinase-9 (MMP9), MMP9 (gene 4318) (UniProt P14780). Kind of experiment: NVS_ENZ_hMMP9: NovaScreen (NVS) Enzymatic Assay for human Matrix Metalloproteinase-9 (MMP9) (AID 2283190).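 Further: cell-free recombinant MMP9 protease activity read by fluorescent substrate signal; active means inhibition seen as loss of fluorescence signal versus DMSO.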 A digest of the protocol: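 Inhibition was scored as loss of fluorescence signal against DMSO controls. The recombinant protease was exposed to chemicals for 1 hour before reading; initial testing used 25 uM in duplicate.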

For experiment [10], the target named is Collagenase 3 (Homo sapiens) (UniProt P45452). The experiment in a line: NVS_ENZ_hMMP13: NovaScreen (NVS) Enzymatic Assay for human Matrix Metalloproteinase-13 (MMP13) (AID 2283182). A digest of the protocol:
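Recombinant MMP13 cleaving fluorescent substrate, cell-free, measured 1 h after dosing. Primary duplicate screen at 25 uM; actives tested in concentration-response up to 50 uM; loss of signal relative to DMSO.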

Experiment [11] has as its target human Matrix Metalloproteinase-2 (MMP2), MMP2 (gene 4313) (UniProt P08253). The experiment in a line: NVS_ENZ_hMMP2: NovaScreen (NVS) Enzymatic Assay for human Matrix Metalloproteinase-2 (MMP2) (AID 2283184). A digest of the protocol:
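Cell-free recombinant MMP2 activity with a fluorescent substrate, read 1 h after dosing. Primary screen in duplicate at 25 uM; actives then run in concentration series; loss of signal fitted versus DMSO.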

Experiment [12] addresses human Phosphodiesterase 5 (PDE5), PDE5A (gene 8654) (UniProt O76074). Kind of experiment: NVS_ENZ_hPDE5: NovaScreen (NVS) Enzymatic Assay for human Phosphodiesterase 5 (PDE5) (AID 2283194). Put shortly:
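Recombinant human PDE5 with specific substrate, read 1 h after dosing by fluorescence with electrophoretic mobility-shift separation of substrate and product. Initial single-concentration duplicate screen at 25 uM, actives followed in concentration series; loss of activity versus DMSO.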

Experiment [13] has as its target human Matrix Metalloproteinase-1 (MMP1), MMP1 (gene 4312) (UniProt P03956). Kind of experiment: NVS_ENZ_hMMP1: NovaScreen (NVS) Enzymatic Assay for human Matrix Metalloproteinase-1 (MMP1) (AID 2283181). A digest of the protocol: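 Human MMP1 enzyme activity measured by fluorescence 1 h after dosing, cell-free, with a specific substrate. Screened in duplicate at 25 uM; hits (e.g. 30% inhibition) run in concentration-response up to 50 uM; loss of signal versus DMSO.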

Experiment [14] has as its target human Matrix Metalloproteinase-3 (MMP3), MMP3 (gene 4314) (UniProt P08254). The experiment in a line: NVS_ENZ_hMMP3: NovaScreen (NVS) Enzymatic Assay for human Matrix Metalloproteinase-3 (MMP3) (AID 2283185). A digest of the protocol: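 Cell-free recombinant human MMP3 activity, fluorescence intensity read 1 h after dosing. Primary screen duplicate at 25 uM, actives retested in concentration series; loss of signal vs DMSO baseline.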

The target in experiment [15] is human Matrix Metalloproteinase-7 (MMP7), MMP7 (gene 4316) (UniProt P09237). Kind of experiment: NVS_ENZ_hMMP7: NovaScreen (NVS) Enzymatic Assay for human Matrix Metalloproteinase-7 (MMP7) (AID 2283183). A digest of the protocol: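 Cell-free fluorescence enzymatic assay read 1 h after compound addition, activity loss analyzed against DMSO. Primary duplicate testing at 25 uM; compounds meeting threshold rerun in singleton concentration-response up to 50 uM.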

For experiment [16], the target named is human Phosphodiesterase 4A1 (PDE4A1), PDE4A (gene 5141) (UniProt P27815). The experiment in a line: NVS_ENZ_hPDE4A1: NovaScreen (NVS) Enzymatic Assay for human Phosphodiesterase 4A1 (PDE4A1) (AID 2283191). Put shortly:
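Cell-free recombinant human PDE4A1 with fluorescent substrate; product separated by electrophoretic mobility shift, 1 h. Screened at 25 uM, then up to 50 uM in concentration-response; loss of signal fitted against DMSO.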

The text below walks through data of PubChem BioAssay (EPA / NIEHS).

SMILES strings stand for the structures. Inconclusive results are not listed. Calls of active or inactive are those of the source. How the source made its calls: active means hit-call score of the fitted dose curve at least 0.9, where 1 is the maximum; inconclusive means response in the unintended direction; inactive means score below 0.9.

Chain of human Phosphatase and Tensin Homolog (PTEN), PTEN (gene 5728) (P60484 whole entry, looked up): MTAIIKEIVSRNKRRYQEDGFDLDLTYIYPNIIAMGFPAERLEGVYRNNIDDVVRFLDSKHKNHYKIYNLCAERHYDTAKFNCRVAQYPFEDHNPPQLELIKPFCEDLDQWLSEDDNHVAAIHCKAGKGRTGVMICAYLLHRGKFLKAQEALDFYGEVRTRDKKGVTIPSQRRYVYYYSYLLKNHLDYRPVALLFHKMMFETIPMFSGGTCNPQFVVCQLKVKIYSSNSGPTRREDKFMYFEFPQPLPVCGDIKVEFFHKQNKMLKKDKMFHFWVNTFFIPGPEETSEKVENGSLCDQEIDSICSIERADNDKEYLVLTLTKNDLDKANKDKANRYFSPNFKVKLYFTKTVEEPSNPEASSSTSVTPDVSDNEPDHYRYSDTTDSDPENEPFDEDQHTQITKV
Chain of human Phosphodiesterase 10 (PDE10), PDE10A (gene 10846) (Q9Y233 whole entry, looked up): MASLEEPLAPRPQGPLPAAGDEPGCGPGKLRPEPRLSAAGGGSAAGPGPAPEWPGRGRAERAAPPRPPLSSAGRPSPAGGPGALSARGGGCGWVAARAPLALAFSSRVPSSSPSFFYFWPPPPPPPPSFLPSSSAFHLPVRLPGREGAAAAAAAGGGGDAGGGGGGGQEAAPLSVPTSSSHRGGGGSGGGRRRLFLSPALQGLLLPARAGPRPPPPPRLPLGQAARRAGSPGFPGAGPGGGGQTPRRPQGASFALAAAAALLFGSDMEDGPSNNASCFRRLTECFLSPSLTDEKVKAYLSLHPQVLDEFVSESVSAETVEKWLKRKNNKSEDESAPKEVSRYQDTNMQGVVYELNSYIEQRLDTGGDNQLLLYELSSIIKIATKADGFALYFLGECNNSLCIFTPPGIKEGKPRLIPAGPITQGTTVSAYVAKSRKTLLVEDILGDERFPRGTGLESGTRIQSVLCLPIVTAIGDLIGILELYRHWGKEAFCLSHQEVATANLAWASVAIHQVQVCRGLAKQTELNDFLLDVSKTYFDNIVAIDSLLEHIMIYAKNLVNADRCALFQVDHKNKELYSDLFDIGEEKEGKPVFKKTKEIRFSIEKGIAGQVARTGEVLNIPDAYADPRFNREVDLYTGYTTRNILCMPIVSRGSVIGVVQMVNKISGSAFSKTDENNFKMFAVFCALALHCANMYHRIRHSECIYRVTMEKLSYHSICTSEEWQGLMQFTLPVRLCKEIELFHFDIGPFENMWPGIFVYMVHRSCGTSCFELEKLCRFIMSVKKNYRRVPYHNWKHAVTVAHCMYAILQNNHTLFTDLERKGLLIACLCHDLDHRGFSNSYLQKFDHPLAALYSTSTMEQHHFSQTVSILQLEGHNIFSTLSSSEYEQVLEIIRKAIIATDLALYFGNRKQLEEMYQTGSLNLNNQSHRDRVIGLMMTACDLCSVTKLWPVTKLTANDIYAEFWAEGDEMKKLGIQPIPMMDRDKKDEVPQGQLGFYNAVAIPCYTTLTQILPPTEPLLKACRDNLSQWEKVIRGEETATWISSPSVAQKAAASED
Chain of Tyrosine-protein phosphatase non-receptor type 11 (Homo sapiens) (Q06124 whole entry, looked up): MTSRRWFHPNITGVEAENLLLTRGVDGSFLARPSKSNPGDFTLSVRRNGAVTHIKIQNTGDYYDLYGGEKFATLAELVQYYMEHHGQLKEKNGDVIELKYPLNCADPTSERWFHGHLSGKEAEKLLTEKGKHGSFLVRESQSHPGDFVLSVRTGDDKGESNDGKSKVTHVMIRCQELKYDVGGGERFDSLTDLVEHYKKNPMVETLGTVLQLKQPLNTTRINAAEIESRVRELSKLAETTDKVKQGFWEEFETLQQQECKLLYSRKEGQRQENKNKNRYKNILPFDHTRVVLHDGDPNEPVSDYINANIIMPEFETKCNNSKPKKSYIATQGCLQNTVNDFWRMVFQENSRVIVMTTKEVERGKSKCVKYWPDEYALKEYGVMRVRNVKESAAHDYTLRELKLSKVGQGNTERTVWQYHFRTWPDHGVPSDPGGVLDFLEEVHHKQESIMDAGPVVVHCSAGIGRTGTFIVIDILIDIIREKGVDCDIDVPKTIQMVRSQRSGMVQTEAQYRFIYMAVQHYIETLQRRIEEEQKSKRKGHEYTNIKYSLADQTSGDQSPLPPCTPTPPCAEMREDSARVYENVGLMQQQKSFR
Chain of human Matrix Metalloproteinase-9 (MMP9), MMP9 (gene 4318) (P14780 whole entry, looked up): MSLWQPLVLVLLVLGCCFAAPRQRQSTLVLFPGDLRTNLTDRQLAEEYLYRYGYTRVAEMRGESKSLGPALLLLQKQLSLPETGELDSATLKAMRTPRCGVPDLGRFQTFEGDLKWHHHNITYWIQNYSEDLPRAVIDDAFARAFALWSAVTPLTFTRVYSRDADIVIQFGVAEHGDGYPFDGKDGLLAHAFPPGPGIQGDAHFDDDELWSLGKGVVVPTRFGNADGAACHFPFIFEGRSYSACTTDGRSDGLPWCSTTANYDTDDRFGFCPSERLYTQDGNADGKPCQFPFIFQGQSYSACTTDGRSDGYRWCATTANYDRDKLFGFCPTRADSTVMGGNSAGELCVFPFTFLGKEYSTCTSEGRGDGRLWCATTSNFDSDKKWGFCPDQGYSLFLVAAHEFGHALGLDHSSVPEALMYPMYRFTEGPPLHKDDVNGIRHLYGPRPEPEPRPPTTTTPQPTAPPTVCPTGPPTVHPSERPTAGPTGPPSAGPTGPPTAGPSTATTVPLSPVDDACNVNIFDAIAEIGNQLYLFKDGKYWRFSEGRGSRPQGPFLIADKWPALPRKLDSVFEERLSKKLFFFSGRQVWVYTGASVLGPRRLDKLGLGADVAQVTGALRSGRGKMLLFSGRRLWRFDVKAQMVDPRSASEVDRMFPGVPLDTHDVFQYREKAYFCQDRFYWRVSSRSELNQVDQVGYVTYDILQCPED
Chain of human Matrix Metalloproteinase-2 (MMP2), MMP2 (gene 4313) (P08253 whole entry, looked up): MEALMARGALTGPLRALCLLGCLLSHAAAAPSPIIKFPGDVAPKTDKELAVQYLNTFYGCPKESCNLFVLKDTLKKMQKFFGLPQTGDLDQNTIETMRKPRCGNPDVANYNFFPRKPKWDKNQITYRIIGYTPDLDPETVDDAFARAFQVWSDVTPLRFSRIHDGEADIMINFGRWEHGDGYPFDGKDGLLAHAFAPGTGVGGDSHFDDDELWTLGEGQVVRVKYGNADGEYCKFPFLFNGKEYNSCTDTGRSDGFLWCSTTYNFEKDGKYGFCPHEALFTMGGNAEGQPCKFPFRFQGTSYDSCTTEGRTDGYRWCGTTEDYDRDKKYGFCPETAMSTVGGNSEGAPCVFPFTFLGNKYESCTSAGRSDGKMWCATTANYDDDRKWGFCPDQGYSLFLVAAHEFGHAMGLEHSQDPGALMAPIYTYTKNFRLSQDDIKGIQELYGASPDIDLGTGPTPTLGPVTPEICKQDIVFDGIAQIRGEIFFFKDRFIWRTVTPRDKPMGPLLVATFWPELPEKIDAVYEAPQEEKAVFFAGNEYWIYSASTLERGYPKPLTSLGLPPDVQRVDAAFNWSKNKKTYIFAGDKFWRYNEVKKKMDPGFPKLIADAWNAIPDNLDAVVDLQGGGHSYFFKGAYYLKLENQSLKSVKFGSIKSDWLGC
Chain of human Phosphoinositide 3-kinase alpha (PI3Ka), PIK3CA (gene 5290) (P42336 whole entry, looked up): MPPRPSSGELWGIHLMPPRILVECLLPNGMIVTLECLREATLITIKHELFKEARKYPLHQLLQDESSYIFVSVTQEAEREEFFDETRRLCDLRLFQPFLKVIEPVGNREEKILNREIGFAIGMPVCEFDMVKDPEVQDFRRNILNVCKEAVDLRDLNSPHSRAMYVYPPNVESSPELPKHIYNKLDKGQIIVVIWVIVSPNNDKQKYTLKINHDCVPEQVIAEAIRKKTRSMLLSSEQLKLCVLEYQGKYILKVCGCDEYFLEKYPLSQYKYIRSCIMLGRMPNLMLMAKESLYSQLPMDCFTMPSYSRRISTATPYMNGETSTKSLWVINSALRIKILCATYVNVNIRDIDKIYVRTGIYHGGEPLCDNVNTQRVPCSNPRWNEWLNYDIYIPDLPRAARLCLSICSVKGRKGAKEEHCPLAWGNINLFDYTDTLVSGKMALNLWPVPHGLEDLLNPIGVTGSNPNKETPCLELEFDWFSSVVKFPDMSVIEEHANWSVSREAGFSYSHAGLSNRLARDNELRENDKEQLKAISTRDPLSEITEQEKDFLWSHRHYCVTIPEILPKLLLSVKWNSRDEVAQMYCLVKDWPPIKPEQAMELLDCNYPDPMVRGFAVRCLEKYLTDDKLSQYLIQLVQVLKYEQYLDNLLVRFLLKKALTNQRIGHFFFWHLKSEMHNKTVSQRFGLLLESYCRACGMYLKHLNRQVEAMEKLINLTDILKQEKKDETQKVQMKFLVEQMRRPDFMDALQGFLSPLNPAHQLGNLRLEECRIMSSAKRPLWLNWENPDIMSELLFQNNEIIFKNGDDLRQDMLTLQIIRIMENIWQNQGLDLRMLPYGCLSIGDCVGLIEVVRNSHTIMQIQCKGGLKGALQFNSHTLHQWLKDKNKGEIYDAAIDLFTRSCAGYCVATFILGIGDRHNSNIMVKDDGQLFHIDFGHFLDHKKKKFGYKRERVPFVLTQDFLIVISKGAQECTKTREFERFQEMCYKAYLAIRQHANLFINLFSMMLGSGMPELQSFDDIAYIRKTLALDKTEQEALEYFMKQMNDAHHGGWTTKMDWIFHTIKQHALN
Chain of PPP2CA (gene 5515) (P67775 whole entry, looked up): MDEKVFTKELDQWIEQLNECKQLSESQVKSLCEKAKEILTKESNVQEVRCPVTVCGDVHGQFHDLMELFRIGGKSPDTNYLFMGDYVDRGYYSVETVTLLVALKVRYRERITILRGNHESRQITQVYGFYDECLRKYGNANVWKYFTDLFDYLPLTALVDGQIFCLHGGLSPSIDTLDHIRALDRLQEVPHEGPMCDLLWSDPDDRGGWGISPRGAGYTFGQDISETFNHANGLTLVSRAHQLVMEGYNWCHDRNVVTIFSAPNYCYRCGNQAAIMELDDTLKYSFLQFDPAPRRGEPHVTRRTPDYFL

Turning to `CC(C)(C)OOC(C)(C)C`, the call in [1], in experiment [2], in [3], in experiment [4], in experiment [5] and in experiment [6] was inactive.

As a reminder, the AC50 is the concentration at which the activity in the assay is half-maximal. As for `Cc1ccc2c(c1N)C(=O)c1ccccc1C2=O`, in [7], the AC50 is 5.53 µM (active). In [8], the molecule was classed as inactive.

As to `CCCCC(CC)COP(=O)(Oc1ccccc1)Oc1ccccc1` (stereo not given), the AC50 in experiment [9] is 2.08 µM (active).

Take `O=[N+]([O-])c1cc(Cl)ccc1Cl`: the molecule was classed as inactive in [7] and in experiment [6].

As for `Nc1ccc([N+](=O)[O-])cc1Cl`, the AC50 in [6] was 2.67 µM (active).

`CC(Cc1ccc(OCC(=O)O)cc1)NCC(O)c1csc(C(F)(F)F)n1` (stereo not given): the result in experiment [10] and in [9] was inactive. In addition, the AC50 in experiment [11] is 2.3 µM (active).

For `[N-]=[N+]=[N-]`, in experiment [12], the outcome was inactive.

Consider `Cc1ccc(O)cc1C`, for which, in [13], the AC50 is 4.79 µM (active).

Take `CCOP(=S)(OCC)SCSc1ccc(Cl)cc1`: in experiment [6], the molecule was classed as inactive.

As for `ClC(Cl)=C(c1ccc(Cl)cc1)c1ccccc1Cl`, the result in experiment [6] was inactive.

For `O=[N+]([O-])c1ccccc1`, in experiment [14], the outcome was inactive.

As for `CC(Cl)CN(C)C` (stereo not given), the result in [7] and in experiment [6] was inactive.

With `CCN(CC)c1ccccc1`, in experiment [10], the call was inactive.

As for `Cc1ccc(C(=O)Cl)cc1`, the molecule was called inactive in [6].

In the case of `O=c1ssc(Cl)c1Cl`, the outcome in experiment [5] and in experiment [6] was inactive.

Take `CSC(C)(C)C=NO`: the call in experiment [15], in experiment [16] and in experiment [8] was inactive. Moreover, in experiment [11], the AC50 was 7.52 µM (active).
